Screening data as filed in PubChem BioAssay.
HSP90 inh = HSP90 refolding inhibition in rabbit reticulocyte lysate. luciferase refolding luminescence, 3 h. inhibition, % at 5.6 µM. 290,000 tested, 0.91% active. AID 1789;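 active = inhibition above the screen-wide mean plus 3 SD, computed separately per campaign, cut at about 16% in these data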;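 also: 0% = DMSO wells and 100% = 60 µM geldanamycin wells; inhibitors lower the luminescence because luciferase stays unfolded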
SENP8 block-1 = blocks the human protease SENP8. Q96LD8. purified SENP8, Z-RLRGG-aminoluciferin cleavage, luminescence. inhibition, % at 10 µM. 330,000 tested, 1.2% active. AID 2540; in the data active = inhibition above about 50%
Target sequence (Q96LD8 whole entry, looked up): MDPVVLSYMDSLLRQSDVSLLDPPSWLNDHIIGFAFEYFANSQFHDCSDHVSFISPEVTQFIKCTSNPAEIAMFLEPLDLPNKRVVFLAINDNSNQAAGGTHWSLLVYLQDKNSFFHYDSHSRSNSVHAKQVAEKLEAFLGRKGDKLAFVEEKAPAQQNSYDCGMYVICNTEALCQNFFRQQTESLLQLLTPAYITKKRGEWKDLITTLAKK
SENP6 block = SENP6 protease inhibition; Q9GZR1; Recombinant SENP6 catalytic domain, aminoluciferin luminescence; inhibition, % at 10 µM; 330,000 tested, 1.8% active;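 active = inhibition above about 50% at the single tested dose, limit read from the data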;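 also: plate controls were DMSO wells with enzyme for no effect and DMSO wells lacking enzyme for full effect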
SENP7 block = inhibitors of human SENP7 protease; inhibition, % at 5 µM; 330,000 tested, 1.5% active; recombinant SENP7, Z-RLRGG-aminoluciferin luminescence, 40 min;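 active = inhibition above about 50% at the single test dose, limit read from the data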;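 also: plate controls were DMSO with enzyme for no effect and no enzyme buffer wells for full effect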
Target sequence (Q9BQF6 706-1050 limits assumed): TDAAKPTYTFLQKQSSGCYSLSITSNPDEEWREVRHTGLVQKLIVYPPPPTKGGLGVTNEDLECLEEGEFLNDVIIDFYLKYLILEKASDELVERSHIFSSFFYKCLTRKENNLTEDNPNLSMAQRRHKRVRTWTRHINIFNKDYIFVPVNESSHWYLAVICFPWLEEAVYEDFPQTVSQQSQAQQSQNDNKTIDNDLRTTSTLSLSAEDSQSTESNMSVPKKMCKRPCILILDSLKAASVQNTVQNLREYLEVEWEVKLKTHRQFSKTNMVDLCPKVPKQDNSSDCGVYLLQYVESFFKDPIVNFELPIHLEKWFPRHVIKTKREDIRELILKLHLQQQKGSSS
SENP8 block-2 = blocks human SENP8 cleavage of Nedd8 substrate. AID 602440. inhibition, % at 20 µM. Q96LD8. recombinant SENP8, Nedd8 substrate fluorescence. 360,000 tested, 0.64% active; in the data active = inhibition mostly above about 40%, no sharp cut-off; inactive = mostly below about 27%
SENP8 confirm = confirmation of human SENP8 protease inhibitors. shares compounds with SENP7 block. Recombinant SENP8, Z-RLRGG-aminoluciferin luminescence, 60 min. inhibition, % at 12.5 µM. 6,200 tested, 40% active. AID 488912;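 active = mean inhibition across replicates above about 50%, limit read from the data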
SENP6 conf = human SENP6 inhibition, confirmed. shares compounds with SENP7 block. recombinant SENP6, Z-RLRGG-aminoluciferin luminescence. inhibition, % at 12.5 µM. 6,200 tested, 58% active. AID 488915
SENP7 confirm = human SENP7 inhibition, confirmed. AID 488917. inhibition, % at 12.5 µM. 6,200 tested, 69% active. recombinant SENP7, Z-RLRGG-aminoluciferin luminescence, 40 min. shares compounds with SENP7 block
Casp3 SENP sel = inhibits human caspase-3 in SENP selectivity test | shares compounds with SENP7 block | inhibition, % at 12.5 µM | purified caspase-3, Z-DEVD-aminoluciferin luminescence, 60 min | 6,200 tested, 60% active;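 active = mean inhibition above about 50%, limit read from the data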;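 also: plate controls were enzyme with DMSO for no effect and wells without caspase-3 for full effect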
SENP luc ctr = interferes with luciferase luminescence in SENP counter-screen. shares compounds with SENP7 block. Pre-incubated SENP8/Z-RLRGG-aminoluciferin, luciferase luminescence interference. inhibition, % at 12.5 µM. 6,200 tested, 39% active;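 active = mean inhibition above about 50% when retested at one dose, limit read from the data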;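 also: plate controls were DMSO wells with completed reaction for no effect and substrate without enzyme for full effect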
Numbers without * were called inactive; i = inactive; . = not tested or not shown; ! = not confirmed by another sample. Only some compounds are listed: those with a hit (about 2.8% of all), similar ones and a draw of the others.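 The calls were made as follows, unless noted: active = mean inhibition above about 50% in the one-dose retest (limit read from the data); inactive = the rest.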

SMILES	HSP90 inh	SENP8 block-1	SENP6 block	SENP7 block	SENP8 block-2	SENP8 confirm	SENP6 conf	SENP7 confirm	Casp3 SENP sel	SENP luc ctr
CCOC(=O)c1c(C)oc2c1cc(O)c1ccccc12	0	26	29	72*	-48	3	13	7	6	-2
COc1cccc(-c2noc(-c3ccc4c(c3)OCO4)n2)c1	-4	89*	92*	101*	-10	90*	88*	95*	92*	14
COc1ccc(/C=N/N2CCN(c3ccccc3OC)CC2)cc1OC	2	3	3	-10	8	.	.	.	.	.
COc1ccc(-n2c(N)c(C(=O)NCC3CCCO3)c3nc4ccccc4nc32)c(OC)c1 (stereo not given)	3	44	68*	38	-290	-9	5	7	1	-6
Cc1cc(C)c(S(=O)(=O)c2ccccc2)c(OC(=O)c2c(Cl)cc(Cl)cc2Cl)n1	2	1	-2	7	25	.	.	.	.	.
Cc1ccc(Nc2nc3nonc3[nH]c2=O)cc1C	-4	48	70*	39	7	65*	62*	80*	64*	72*
Cn1c(-c2nnn(-c3ccc(F)cc3)n2)cc2ccccc21	6	39	52*	11	.	17	10	13	8	-4
CCOC(=O)c1cnc(-c2ccccc2)nc1N	-2	24	69*	51*	10	53*	54*	81*	70*	52*
Cc1cn([C@H]2C[C@H](O)[C@@H](CCC(=O)NCCc3ccc4ccccc4c3)O2)c(=O)[nH]c1=O	.	.	.	.	22	.	.	.	.	.
O=C(NCCN1CCOCC1)C1CCC(CNS(=O)(=O)c2ccc(Cl)cc2)CC1 (stereo not given)	3	-52	10	60*	7	1	-2	-3	-3	-2
COc1ccc(Cl)cc1NC(=S)N1CC(C)OC(C)C1 (stereo not given)	-2	-3	1	1	5	.	.	.	.	.
Cc1ccc(N(CCC#N)C(=O)COC(=O)C2CCN(S(=O)(=O)c3ccc(C)c(C)c3)CC2)cc1	.	-4	-4	-6	5	.	.	.	.	.
COc1ccc2c(c1)CCc1c(C(=O)NC3CCCCC3)noc1-2	-2	0	33	86*	16	-24	-11	0	4	-3
O=C(Nc1cccc(NC(=O)c2ccco2)c1)c1ccc2c(c1)OCCO2	0	-6	-11	14	2	.	.	.	.	.
O=S(=O)([N-]c1nc2ccccc2nc1-[n+]1ccc(-c2ccncc2)cc1)c1ccccc1	2	1	-11	-3	10	.	.	.	.	.
O=C(Nc1nccs1)c1cc(N2CCOCC2)nc2ccccc12	2	-14	-14	-8	-308	.	.	.	.	.
O=[N+]([O-])c1ccc(S(=O)(=O)N/N=C/c2ccc3c(c2)OCO3)cc1	-1	3	-5	-3	12	.	.	.	.	.
Cc1ccc(CN=c2c([N+](=O)[O-])nn(-c3ccc4c(c3)OCCO4)n2O)cc1	-2	16	59*	35	21	20	30	58*	14	6
COc1ccc(C2Nc3ccccc3C(=O)N2Cc2ccco2)cc1CN1C(=O)c2ccccc2C1=O (stereo not given)	-2	-1	-4	66*!	-67	3	8	10	5	6
CCOc1cccc2cc(-c3cn4cc(C)ccc4n3)c(=O)oc12	3	9	-38	35	-300	.	.	.	.	.
Cc1ccc(-c2cnn(-c3cccc([N+](=O)[O-])c3)c2N)cc1	-5	20	52*	53*	11	28	28	71*	38	2
Nc1ccc2nc(-c3ccccc3)c(-c3ccccc3)nc2c1	6	1	21	12	-221	.	.	.	.	.
COCCN(C(=O)CNC(=O)c1ccco1)C(C(=O)NC1CCCC1)c1ccccc1 (stereo not given)	1	-2	-7	-1	9	.	.	.	.	.
CCCS/C(N)=N/N=C/c1cc(C)ccc1O	0	10	53*	11	32	20	17	59*	20	17
O=C(O)C1CC(c2ccccc2F)=NO1 (stereo not given)	-1	-1	-9	3	8	.	.	.	.	.
SMILES	HSP90 inh	SENP8 block-1	SENP6 block	SENP7 block	SENP8 block-2	SENP8 confirm	SENP6 conf	SENP7 confirm	Casp3 SENP sel	SENP luc ctr
CC(C)OC(=O)CC(=O)c1sc2nc3c(cc2c1N)CN(C)CC3	1	1	54*	-8	.	4	4	-7	1	-6
COc1ccc(/C=N/NC(=O)CNS(=O)(=O)c2ccc(C)cc2)cc1	0	-6	-6	-9	4	.	.	.	.	.
O=C(NCc1cccnc1)c1ccc(COc2ccc3c(c2)CCC3)o1	-2	-1	-11	0	20	.	.	.	.	.
CCN1/C(=C\c2ccc3cc(C)ccc3[n+]2CC)Sc2cc(C)c(C)cc21	3	.	.	.	30	.	.	.	.	.
CNc1nc(C)c([N+](=O)[O-])c(Nc2ccc(OC)cc2)n1	5	0	-11	1	12	.	.	.	.	.
O=C(CSc1nnc(-c2ccco2)n1Cc1ccco1)NCc1ccccc1	4	-8	-11	-2	10	.	.	.	.	.
CCOc1ccc(/C=C\C(C)=N\O)cc1	0	84*	91*	-3	9	90*	90*	100*	93*	90*
COc1ccc(-n2c(SCc3ccc([N+](=O)[O-])cc3)nnc2-c2ccccc2)cc1	1	-3	-14	1	10	.	.	.	.	.
CC(=O)Nc1ccc(NC(=O)/C=C/c2ccccc2)cc1	2	2	-2	-10	7	.	.	.	.	.
COc1ccc(-c2noc(-c3ccc4c(c3)OCO4)n2)cc1	-3	6	-50	73*	-24	38	33	47	61*	22
CN(Cc1ccccc1)C(=O)COC(=O)c1cc(-c2ccc(Cl)s2)nc2ccccc12	-1	0	-3	6	-290	.	.	.	.	.
Cc1ccc(OCC(=O)Nc2cccc(C)n2)c(C)c1	3	45	74*	65*	0	30	67*	90*	69*	22
Cc1ccc(-n2ncc3ccccc3c2=O)cc1Cl	-4	37	45	41	-18	.	.	.	.	.
CCN(C(=O)CO/N=C/c1ccc(OC)cc1OC)c1c(N)n(Cc2ccccc2)c(=O)[nH]c1=O	.	10	0	3	-1	.	.	.	.	.
Cc1[nH][nH]c(=O)c1N=Nc1ccccc1Cl	6	-4	16	-2	33	.	.	.	.	.
CC1Cc2ccccc2N1C(=O)/C=C/c1cccc(F)c1 (stereo not given)	6	51*	28	55*	20	1	74*	90*	61*	55*
O=C(c1ccco1)N1CCN(Cc2ccc(Br)cc2)CC1	-2	0	0	2	2	.	.	.	.	.
C/C(=N\Nc1ccccc1[N+](=O)[O-])c1ccccc1O	-5	23	42	74*	40*	11	14	19	24	6
CC(C)COC(=S)Nc1ccccc1	-1	-3	4	-2	14	.	.	.	.	.
CCc1nnc(NC(=O)c2ccc(-c3ccccc3Cl)o2)s1	1	10	33	68*	-228	5	3	1	9	-3
